Experimental data from the supplement of paper PMC6763611.

Test system: Plasmodium falciparum NF54
Assay: growth inhibition relative to untreated control; higher = more inhibition
Conditions: 72 h
Outline: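 In dark 96-well half-area plates, each well held 100 μL of P. falciparum NF54 ring-stage culture at 1% parasitemia and 1% hematocrit. The cultures received a single test-compound dose of 5 μM or 1 μM and were kept at 37 °C for 72 h, in minimal RPMI either plain or enriched with folate (2.2 μM), pABA (7.3 μM), pHBA (7.3 μM), tyrosine (111 μM), phenylalanine (90 μM) and tryptophan. SYBR Green staining gave growth inhibition, expressed against untreated wells, with uninfected erythrocytes serving as the background.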

[1] = 1 µM, MM + chorismate end-products (CM screening medium)
[2] = 5 µM, MM + chorismate end-products (CM screening medium)

SMILES | growth inhibition [1] | growth inhibition (1 µM, minimal medium (MM)) | growth inhibition [2] | growth inhibition (5 µM, minimal medium (MM))
Oc1c(I)cc(I)c2cccnc12 | 39.4% | 9.57% | < 0% | < 0%
Cc1cc(O)nc(-n2nc(C)cc2C)n1 | 5.27% | < 0% | < 0% | < 0%
O=C(C1CCN(c2cc(-n3cccc3)ncn2)CC1)N1CCc2ccccc2C1 | 11.5% | 5.57% | 4.91% | 3.34%
CC(C)(C)CN1C(=O)C(c2ccccc2)(c2ccccc2)N=C1N | 45.9% | 45.7% | 57.1% | 34.9%
COC(=O)c1ccc(F)cc1NS(=O)(=O)c1cccc(-c2cnn(Cc3ccccc3)c2)c1 | 33.2% | 37.7% | 9.57% | < 0%
CCCS(=O)(=O)N1CCC(CO)(Cc2ccccc2C(F)(F)F)CC1 | 46.8% | 69.6% | 99.7% | 87.9%
CCOC(=O)c1cc(-c2csc(Nc3c(C)cc(C)cc3C)n2)on1 | 12.2% | 20.5% | 34.3% | < 0%
COc1ccc(S(=O)(=O)Nc2ccc(CN3CCN(C(=O)c4cccc(C#N)c4)CC3)cc2)cc1 | 0.529% | < 0% | 41.6% | 13.7%
COc1cccc(OC)c1C(=O)Nc1ccc(Cl)c(-c2nc3ccccc3s2)c1 | 20.8% | < 0% | 22.9% | 29.8%
CC(=O)N1CCc2cc3nc(C)cc(C)c3cc21 | 13.3% | < 0% | 38.1% | < 0%
CN1CCCN(C(c2ccccc2)c2ccc(Cl)cc2)CC1 (stereo unspecified) | < 0% | < 0% | 33.8% | 17.6%
N#Cc1ccc(-c2cnc(N)c(-c3ccc(C(N)=O)cc3)n2)cc1 | 99.3% | > 100% | > 100% | 89.9%
CCCCc1ccc(C(=O)Nc2nccc3ccccc23)nc1 | 6.6% | < 0% | 11.6% | 18.4%
CS(=O)(=O)N1CCC(CCn2nc(Cc3cccc4ccccc34)c3c(N)ncnc32)CC1 | < 0% | 24.3% | 41.3% | < 0%
O=C(Nc1cccc(Cl)c1)c1cnc(N2CCN(c3ccncc3)CC2)c(Cl)c1 | 90.3% | > 100% | 99.9% | 87.9%
CC(C(=O)N1CCCC1)N1CCN(S(=O)(=O)c2ccc(C(C)(C)C)cc2)CC1 (stereo unspecified) | 37.6% | 71% | 67.3% | 33.4%
O=C(Nc1nnc(-c2ccc(Cl)cc2)o1)c1cccc(C(F)(F)F)c1 | 11.8% | 33% | 42.7% | < 0%
CC1(C)Cc2c(c(N3CCOCC3)nc3snc(Br)c23)CO1 | 79.2% | 74.4% | 53.9% | 19.1%
NC(=O)c1cc(Br)ccc1OCCOc1ccccc1 | 14.5% | < 0% | 28.6% | < 0%
Cc1ccc(NC(=O)c2nc[nH]c2C(=O)Nc2nc3ccccc3[nH]2)c(C)c1 | 31% | 49.8% | 26.8% | 80.9%
COc1ccc(C2=NN(C3CCCCCC3)C(=O)[C@@H]3CC=CC[C@H]23)cc1OCCCCOc1ccc(-c2nnn[nH]2)cc1 | 19% | 16.4% | 44.9% | 48.6%
CC(C)(C)C(=O)N(CCCCCCN1C[C@H](O)[C@@H](O)[C@H](O)[C@H]1CO)C1CCCCCC1 | 28.4% | < 0% | < 0% | < 0%
Cn1ncc2c(N3CCOCC3)nc(NCCc3c[nH]c4ccccc34)nc21 | 18.9% | 31.1% | 10.8% | < 0%

SMILES | growth inhibition [1] | growth inhibition (1 µM, minimal medium (MM)) | growth inhibition [2] | growth inhibition (5 µM, minimal medium (MM))
CN1CCN(S(=O)(=O)c2ccc(-c3ccc4c(Nc5ccc6nn[nH]c6c5)ccnc4c3)cc2)CC1 | 89.7% | > 100% | 92.9% | 95.1%
NCC(=O)N1CCn2c(nc(-c3ccccc3)c2Nc2ccc3c(c2)OCO3)C1 | 99.3% | > 100% | > 100% | 93.2%
c1coc(CNc2nc(N3CCCCC3)nc3ccccc23)c1 | 68.6% | 35.7% | 67.2% | 67.2%
COc1cc(OC)cc(C(=O)NCC2Cc3cc(Cl)cc(-c4ccncc4)c3O2)c1 (stereo unspecified) | 91.9% | > 100% | 93% | 91.9%
Cc1ccc2[nH]c3c(NCCN(C)C)ncnc3c2c1 | 97.6% | 96.5% | 98.1% | 95.7%
C[C@@H]1[C@H](O)[C@@H](C)/C=C/C=C/C=C/C=C/C=C/C=C/C=C/[C@H](O[C@@H]2O[C@H](C)[C@@H](O)[C@H](N)[C@@H]2O)C[C@@H]2O[C@](O)(C[C@@H](O)C[C@@H](O)[C@H](O)CC[C@@H](O)C[C@@H](O)CC(=O)O[C@H]1C)C[C@H](O)[C@H]2C(=O)O | 86.2% | 89.8% | > 100% | 97.9%
O=S(=O)(c1ccc(Cl)cc1)N1CCN(C(=S)NCc2ccco2)CC1 | 97.7% | 93.6% | 94.3% | 92.6%
Nc1ncnc2[nH]nc(Cc3cccc4ccccc34)c12 | 12.3% | 22.2% | < 0% | < 0%
O=C(OCc1ccccc1)N1CCC(c2cc(-c3ccncc3)c(-c3ccc(F)cc3)[nH]2)CC1 | 62.4% | 62.7% | 98.3% | 64.2%
CC1CCCN(C(=O)C(C)Nc2cc(Cl)ccc2N2CCOCC2)C1 (stereo unspecified) | 90.5% | 94.3% | 91% | 94.9%
CC(Oc1cccc(Cl)c1)C(=O)Nc1ccc2oc(-c3ccncc3)nc2c1 (stereo unspecified) | < 0% | 2.28% | < 0% | 3.02%
NS(=O)(=O)c1cncc(-c2ccc3nccc(-c4cn[nH]c4)c3n2)c1 | 83.8% | > 100% | 92.8% | 94.8%
c1ccc(Oc2ccc(-c3cc(CN4CCOCC4)[nH]n3)cc2)cc1 | 0.894% | < 0% | < 0% | 11.1%
COc1cc(C2=NCCN2)cc2cc(-c3ccc(C4=NCCN4)cc3)oc12 | 78% | > 100% | 98.4% | 100%
O=C(Nc1ccc(F)c(-c2nc3cc(-c4ccccc4)cnc3[nH]2)c1)N1CCCC1 | 17.5% | 25.6% | 3.27% | < 0%
C[C@H](C(N)=O)N1CCCC[C@@H]1c1ccc(OCc2cccc(F)c2)cc1 | 45.1% | < 0% | 14.2% | 15.9%
CNC(=O)c1nn(C)c2c1C(C)(C)Cc1cnc(Nc3ccc(N4CCN(C)CC4)cc3)nc1-2 | 64.5% | 73.6% | 88% | 87.2%
Cn1ccnc1CNCCS(=O)(=O)c1cccc(Nc2ccc(-c3cccc(F)c3)cn2)c1 | < 0% | < 0% | 26.9% | 3.75%
Cc1cc(Nc2ccc(C(F)(F)F)cc2)n2ccnc2n1 | 97.2% | 94.6% | 97.3% | 94.4%
COc1ccc(OC(C)C(=O)Nc2ccc(Cl)cc2C)cc1 (stereo unspecified) | 30% | 15.2% | < 0% | < 0%
COC(=O)c1cccc2oc(-c3cccc(OC)c3NC(=O)c3cc(-c4ccccc4)on3)nc12 | < 0% | < 0% | < 0% | < 0%
CN1CCC(c2cc(-c3ccncc3)c(-c3ccc(F)cc3)[nH]2)CC1 | 72.9% | 72.7% | 92.6% | 92.2%
Nc1ccc2ncnc(Nc3ccc(OCc4cccc(F)c4)c(Cl)c3)c2c1 | 61.9% | 24.6% | 99.7% | 95.7%

SMILES | growth inhibition [1] | growth inhibition (1 µM, minimal medium (MM)) | growth inhibition [2] | growth inhibition (5 µM, minimal medium (MM))
OCc1ccc(-c2cncc(Nc3cccc(Cl)c3)c2)cc1 | 78.7% | > 100% | 83.2% | 85%
Cc1nn(C)cc1C(C)Nc1nncc(-c2ccc(C(F)(F)F)cc2)n1 (stereo unspecified) | 94.7% | 97.4% | 99.9% | 91.7%
CC(C)(C(=O)Nc1ccc(F)cc1)n1cc(-c2ccccc2F)cn1 | 0.0824% | < 0% | 5% | 15.7%
CC(Oc1ccccc1)C(=O)Nc1nc(-c2ccccn2)cs1 (stereo unspecified) | < 0% | 38.4% | 68.6% | 38.2%
COc1ccc(-c2nnc3ccc(-c4cccc(C(C)C)c4)cn23)cc1OC | 9.51% | 3.89% | 33.1% | < 0%
Cc1cc(NC(=O)c2ccc(S(=O)(=O)N(Cc3ccccc3)C(C)C)cc2)no1 | 95.5% | > 100% | 99.8% | 93.1%
Cc1ccc(NC(=O)c2cc(S(=O)(=O)NC(C)(C)C)ccc2C)nc1 | 70.6% | 52.9% | 93% | 94.5%
COc1cc(CN2CCC3(C=Cc4ccccc43)CC2)cc2c1OCO2 | > 100% | < 0% | < 0% | 8.3%
O=C(Nc1cnc2ccccc2c1)c1cccc(-n2cnnn2)c1 | 94.1% | 96.4% | 86.9% | 87.1%
O=C(N[C@H](Cc1ccccc1)C(=O)Nc1ccccc1N1CCOCC1)c1cccs1 | 6.47% | 2.12% | 47.7% | 27.5%
Cc1cc(C)c2cc(C(=O)NC3CCCCCCC3)[nH]c2c1 | 34.2% | 0.728% | 55.4% | < 0%
Cc1cc(Cl)c(S(=O)(=O)N2CCCC2)cc1OCC(=O)NC1CCCCC1 | 71.3% | 100% | 82.3% | 59.9%
Nc1ncc(-c2cn[nH]c2)cc1-c1nc2cc(Cl)cnc2[nH]1 | 97% | 97% | > 100% | 94.3%
N#Cc1nc(-c2ccccc2F)oc1NCCc1ccccc1 | < 0% | < 0% | < 0% | 15.2%
O=C(C1CCN(c2nnnn2-c2ccccc2)CC1)N1CCc2ccccc2C1 | 43.4% | 33% | < 0% | < 0%
Cc1ccc(S(=O)(=O)Nc2ccc(CN3CCN(C(=O)c4cccc(C#N)c4)CC3)cc2)cc1 | 5.22% | 5.35% | 42.7% | < 0%
CC(=O)Nc1ccc(-c2noc(CC3CCCN(Cc4cccc(F)c4C)C3)n2)cc1 (stereo unspecified) | 25.8% | < 0% | 93.6% | 82%
COC(=O)c1c(NC(=O)c2cc3ccccc3oc2=O)sc2c1CCN(Cc1ccccc1)C2 | < 0% | 8.51% | 5.7% | 1.3%
Cc1ccc2c(c1C)NC(=O)C21NN=C(c2ccccc2)S1 (stereo unspecified) | 95.4% | 89.4% | 98.3% | 89.8%
CCCCS(=O)(=O)Nc1ccc2cnn(C)c2c1 | 3.73% | < 0% | 13.4% | 1.13%
CC(C)(C)OC(=O)N1CCN(c2nccc(-c3ccc(-c4ccc(Cl)cc4)s3)n2)CC1 | < 0% | 2.86% | 64.1% | 11.6%
c1ccc2c(c1)CN(CC1CC1)CC1(CCN(Cc3c[nH]c4cnccc34)CC1)O2 | 99% | 97.8% | 93.1% | 87.4%
Nc1ncc(Br)cc1-c1nc2cc(Cl)cnc2[nH]1 | 61.7% | < 0% | 67.3% | 89.1%
